Test results as given in PubChem BioAssay AID2620 (National Center for Advancing Translational Sciences (NCATS), 2010).
Results filed as inconclusive are left out. Calls of active or inactive are those of the source. Calls follow the shape of the dose curve; as a rule, active = well fitted curve in the direction sought with a large enough effect; inconclusive = small, poorly fitted or top-dose-only effect, or another doubt; inactive = no such curve, though single readings can be large or run the other way.

Target: Pyruvate kinase PKM (Homo sapiens) (UniProt P14618)
Sequence (P14618 whole entry, looked up, canonical isoform): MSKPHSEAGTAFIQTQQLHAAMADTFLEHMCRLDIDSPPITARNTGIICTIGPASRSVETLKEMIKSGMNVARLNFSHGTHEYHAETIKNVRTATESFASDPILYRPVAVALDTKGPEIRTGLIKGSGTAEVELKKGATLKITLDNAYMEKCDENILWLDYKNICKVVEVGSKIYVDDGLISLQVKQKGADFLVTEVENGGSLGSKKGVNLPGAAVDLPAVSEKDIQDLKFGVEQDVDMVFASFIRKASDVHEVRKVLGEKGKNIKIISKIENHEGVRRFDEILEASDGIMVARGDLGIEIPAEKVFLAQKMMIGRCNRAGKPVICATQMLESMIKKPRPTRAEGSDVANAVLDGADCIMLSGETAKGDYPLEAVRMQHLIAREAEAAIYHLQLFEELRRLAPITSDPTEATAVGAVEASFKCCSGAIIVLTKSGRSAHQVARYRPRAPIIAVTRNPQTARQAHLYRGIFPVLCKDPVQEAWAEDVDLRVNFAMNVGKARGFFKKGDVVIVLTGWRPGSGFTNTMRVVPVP
Experiment: Secondary LDH Assay for Activators of Human Pyruvate Kinase M1 Isoform: for Probe SAR
Conditions: purified hPK-M1, LDH-coupled NADH fluorescence kinetic; series mostly up to 58.2 µM
Excerpt: NIH Chemical Genomics Center [NCGC]
Matthew G. Vander Heiden, M.D., Ph.D. [Harvard Medical School, 77 Avenue Louis Pasteur, Boston, MA 02115]
Human pyruvate kinase […] (hPK-M1)enzyme was supplied as a highly purified (>95% pure) preparation from Harvard Medical School and a secondary assay was used to evaluate compounds. This assay couples the formation of pyruvate from […] using lactate dehydrogenase (LDH) and NADH. The depletion of NADH is followed in a fluorescent-based kinetic assay that follows the formation of pyruvate to lactate, as catalyzed LDH. Pyruvate kinase substrates, PEP and ADP, were present in the assay at 0.1 mM and 4 mM respectively. In this kinetic assay initial rates were determined by following the fluorescence of NADH depletion.
NCGC Assay Protocol Summary:
Three uL of substrate mix (final concentration, 50 mM Tris-Cl pH 8.0, 200 mM KCl, 15 mM MgCl2, 0.1 mM PEP, 4.0 mM ADP, and 0.2 mM NADH) was dispensed into black-solid 1536 well plates. 23 nL of compounds were delivered by a pin tool and 1 uL of enzyme mix (final concentrations, 10 nM hPK-M1 and 1 uM of LDH) was added. Plates were immediately placed in ViewLux (Perkin Elmer) and NADH fluorescence was determined at 30 second exposure intervals for between 3 and 6 minutes. Data were normalized to the uninhibited controls.

outcome, inactive:
O=C1c2ccccc2C(=O)N1Cc1cccnc1
COc1ccccc1N1C(=O)c2ccccc2C1=O
Cc1ccc(NS(=O)(=O)c2ccc3c(c2)CCCC(=O)N3)cc1C
N#Cc1ccc(NS(=O)(=O)c2ccc3c(c2)CCC(=O)N3)cc1
O=S(=O)(c1ccc2c(c1)OCCO2)N1CCN(S(=O)(=O)c2c(F)cccc2F)CC1
CC(=O)N1CCCc2cc(S(=O)(=O)Nc3ccc(C)c(C)c3)ccc21
O=C1c2ccccc2C(=O)N1c1cccc(=O)[nH]1
Cc1ccc(NS(=O)(=O)c2ccc(-c3ccccc3)cc2)cc1C
CN(C)c1cccc(S(=O)(=O)N2CCN(S(=O)(=O)c3ccc4c(c3)OCCO4)CC2)c1
O=C1CCc2cc(S(=O)(=O)Nc3cccc(B(O)O)c3)ccc2N1
O=C1CCc2cc(S(=O)(=O)Nc3cccc(Cl)c3)ccc2N1
Cc1ccc(NS(=O)(=O)c2ccc(Cl)cc2)cc1C
CC(=O)Nc1cccc(S(=O)(=O)Nc2ccc(C)c(C)c2)c1
Cc1ccc(NS(=O)(=O)c2ccc3ccccc3c2)cc1C
Cc1ccc(NS(=O)(=O)c2cc3c(cc2-c2cn[nH]c2)NC(=O)CO3)cc1C
O=C1CCc2cc(S(=O)(=O)Nc3ccccc3F)ccc2N1
CCCCN1C(=O)c2ccccc2C1=O
CNc1cccc(S(=O)(=O)N2CCCN(S(=O)(=O)c3ccc4c(c3)OCCO4)CC2)c1
Cc1ccc(NS(=O)(=O)c2cc3c(cc2C)OCC(=O)N3)cc1C
Cc1ccc(NS(=O)(=O)c2cc3c(cc2N(C)C)NC(=O)CC3)cc1C
COc1cc(F)c(S(=O)(=O)N2CCCN(S(=O)(=O)c3cccc(N)c3)CC2)c(F)c1
Cc1ccc(NS(=O)(=O)c2cc3c(cc2F)NC(=O)CC3)cc1C
CSc1cc2c(s1)c1cnn(Cc3cccc(O)c3)c(=O)c1n2C
O=C1c2ccccc2C(=O)N1c1ccc(Cl)cc1
Cc1ccc(Nc2c(-c3ccc(C)s3)nc3cccc(C)n23)cc1
Cc1ccc(NS(=O)(=O)c2ccc3[nH]c(=O)[nH]c3c2)cc1C
O=C1c2ccccc2C(=O)N1c1ccc2ncccc2c1
Cc1ccccc1OC1=NS(=O)(=O)c2ccccc21
Cc1ccccc1NS(=O)(=O)c1ccc2c(c1)CCC(=O)N2
Cc1ccc(NS(=O)(=O)c2cc3c(cc2Br)NC(=O)CO3)cc1C
Cc1cc(N2C(=O)c3ccccc3C2=O)no1
Cc1ccc(NS(=O)(=O)c2cccc(Cl)c2)cc1C
COc1ccc(Nc2c(-c3ccc(C)o3)nc3ccccn23)cc1
CNc1cc2c(cc1S(=O)(=O)Nc1ccc(C)c(C)c1)CCC(=O)N2
Cc1ccc(NS(=O)(=O)c2cc3c(cc2Cl)CCC(=O)N3)cc1C
Cc1ccc(NS(=O)(=O)c2cc3c(cc2N(C)C)CCC(=O)N3)cc1C
O=C1c2ccccc2C(=O)N1c1cccc2ncccc12
Cc1ccc(OC2=NS(=O)(=O)c3ccccc32)cc1
Cc1ccc(NS(=O)(=O)c2ccc3c(ccn3C)c2)cc1C
O=C1CCc2cc(S(=O)(=O)Nc3cccc(Br)c3)ccc2N1
